The source of these data is paper PMC7819943, “Rice protein-binding microarrays: a tool to detect cis-acting elements near promoter regions in rice”.

The full ranking holds about 68,000 sequences; the median of “fluorescence intensity (a.u.)” is about 9,100, and the highest 2% start at about 16,000. The sample holds the highest values, similar sequences and a random draw of the others, so the mix is not that of the screen.

OsWRKY34, sequence (Q0JBA9 entry or part of it): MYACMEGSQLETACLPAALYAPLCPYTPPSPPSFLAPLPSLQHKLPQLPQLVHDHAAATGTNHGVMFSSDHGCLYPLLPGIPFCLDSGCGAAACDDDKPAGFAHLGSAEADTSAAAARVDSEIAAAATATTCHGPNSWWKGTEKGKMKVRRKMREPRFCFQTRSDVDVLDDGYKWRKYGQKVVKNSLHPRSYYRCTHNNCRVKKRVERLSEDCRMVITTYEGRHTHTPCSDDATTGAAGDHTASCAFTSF

The target of this assay is OsWRKY34 (Oryza sativa, UniProt Q0JBA9 1-250). The experiment in a line: protein-binding microarray (RPBM); PBS, 2% BSA, 51.3 ng/ul salmon testes DNA, 50 uM zinc acetate, 200 nM TF, 25 C, 1 h; high values mean tight binding. Conditions: protein: recombinant; tags: N-terminal polyhistidine and DsRed monomer fusion (pET32a); label: CyDye5-dUTP incorporated in the synthesized complementary strand; 3' TTTTT single-stranded linker to array surface; dsDNA, one strand shown. In short, it runs like this:
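Using Ni–NTA, transcription factors fused N-terminally to polyhistidine and DsRed were purified after expression in E. coli BL21-CodonPlus. These were incubated at 200 nM with a blocked, double-stranded custom Agilent array for 1 h at 25 °C in a buffer containing 50 µM zinc acetate, and the array was washed. The binding signal is per-feature fluorescence intensity (arbitrary units) on an Axon 4000B scanner.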
With “GATTGACTTGCCAAACATTTTACATGCGTTTATTGTACCACGGAGTCACCTAGTGCAG”, the binding signal is 9920 fluorescence intensity (a.u.).

Turning to “ACGCCGCCGTTGCACTTCTCTGCACGCCATTGATCCGATCCGGAGTCACCTAGTGCAG”, the binding signal was 8480 fluorescence intensity (a.u.).

“GCTTTTCTCTTCCTTTTCGCTCGCTCTCAAGGCCCATAACCGGAGTCACCTAGTGCAG”: the binding signal is 9530 fluorescence intensity (a.u.).

Take “GCAGGCGGAGGCGGAGGCGGAGGCGGAGGCGGCGGCGGCGCGGAGTCACCTAGTGCAG”: the binding signal was 8950 fluorescence intensity (a.u.).

For the sequence “TCTCTTCGCTCTGCCCACTTGCTAAACCATACCGGCGATACGGAGTCACCTAGTGCAG”, the binding signal is 9960 fluorescence intensity (a.u.).

“CAATTATTACAGGCGGCCAGCGCCTCATGGCTTTTACCTTCGGAGTCACCTAGTGCAG”: the binding signal was 8660 fluorescence intensity (a.u.).

As for “ATCATCACTCCATTGCCGCTGTATTTGTTGTCATCGTTTTCGGAGTCACCTAGTGCAG”, the binding signal was 11200 fluorescence intensity (a.u.).

For the sequence “AACAGCTCTCGATCTGATCGTCCCCACACCGCACGCTGACCGGAGTCACCTAGTGCAG”, the binding signal was 9930 fluorescence intensity (a.u.).

Take “TTCGTTTTTCTTTTTTTTTTGATGGGGAGGTTGTAAAATGCGGAGTCACCTAGTGCAG”: the binding signal was 13800 fluorescence intensity (a.u.).

For the sequence “CTCTGCACGTTTCTTTCCCCTAACAAATACATGTACACACCGGAGTCACCTAGTGCAG”, the binding signal was 9590 fluorescence intensity (a.u.).

Regarding “TCTTTTGCTTCTGTTCTGCACCGGTCTCTCTGATGGATGTCGGAGTCACCTAGTGCAG”, the binding signal is 9680 fluorescence intensity (a.u.).

As for “TGTTTTCTGTTCTTTGTTGACTTTAAGTCGCTAAATTTTGCGGAGTCACCTAGTGCAG”, the binding signal was 11500 fluorescence intensity (a.u.).

As to “GTGGGCAGATTTAGTTTTAATGGGTGTGGGTACGGAGAGTCGGAGTCACCTAGTGCAG”, the binding signal was 8900 fluorescence intensity (a.u.).

For the sequence “TCAATTTTCTTGTTGACTCGGTGTTTTTGACTGTGGTCAACGGAGTCACCTAGTGCAG”, the binding signal is 10900 fluorescence intensity (a.u.).

Consider “TTTTTTGAGCCGTATTTTTGCTCTCTTGTTACGTTTTTTTCGGAGTCACCTAGTGCAG”, for which the binding signal was 17100 fluorescence intensity (a.u.).

Take “TTGGTTTGTATTGCGTTGTTTTGCACTTTTGTTTGTTGTGCGGAGTCACCTAGTGCAG”: the binding signal was 8300 fluorescence intensity (a.u.).

With “AGATTGCTTTTCTTACAAGGACGACGCTAACAATAACATCCGGAGTCACCTAGTGCAG”, the binding signal was 9110 fluorescence intensity (a.u.).

Turning to “TTAACTCGACAGTTTGTGTGTGATTTCAGTACTACCACGACGGAGTCACCTAGTGCAG”, the binding signal is 10400 fluorescence intensity (a.u.).

Turning to “TCCTTTTGCTTTCTTTCTTTTGTGTTTTTCAAATTTCTACCGGAGTCACCTAGTGCAG”, the binding signal is 9810 fluorescence intensity (a.u.).

Consider “TTGAATTTTCAGTTTTCTTGTGCGTGTTTCCTTGTCATTTCGGAGTCACCTAGTGCAG”, for which the binding signal was 9140 fluorescence intensity (a.u.).

As for “AGAATCTGACGTTTTATTTCTGAAACTTTCTTTGCATGCACGGAGTCACCTAGTGCAG”, the binding signal was 8030 fluorescence intensity (a.u.).

On to “GATTGGTTGTTTGTTCTGTTTTGGACATGCTTGTTAATTACGGAGTCACCTAGTGCAG”, for which the binding signal is 17100 fluorescence intensity (a.u.).

Regarding “CGCGCGGTCGAGGAGGGTGGGGCCGCCGCGCTCACCTCCGCGGAGTCACCTAGTGCAG”, the binding signal was 8480 fluorescence intensity (a.u.).

For “CTCTCGCTCTTTTATTTTTTTTCCTTGTTTCCTTTCGTGTCGGAGTCACCTAGTGCAG”, the binding signal was 12100 fluorescence intensity (a.u.).

With “CCAATCTAGCATTTAAATAGCCCATATTTGTCTAATTTCTCGGAGTCACCTAGTGCAG”, the binding signal is 8400 fluorescence intensity (a.u.).

Turning to “GTGAGGACGGCCTGCGGGTGCATGCGGGCGCAACAAGTAGCGGAGTCACCTAGTGCAG”, the binding signal was 17500 fluorescence intensity (a.u.).

“ATCCGTCCGTTTCGTTCCGTACGAACCGCCGGCGTTCAAACGGAGTCACCTAGTGCAG”: the binding signal is 8580 fluorescence intensity (a.u.).

For the sequence “GCTATCTCCATCGTCTCTTTCCTTGACCACAGCGGCAATGCGGAGTCACCTAGTGCAG”, the binding signal was 9860 fluorescence intensity (a.u.).

As for “TTTCCAACCTGATCGGGTGCTGCCTTTTCATTCTTCCCTCCGGAGTCACCTAGTGCAG”, the binding signal was 8430 fluorescence intensity (a.u.).

Regarding “CTTAATCGGTATGGGGAGAGTGTTCTTATTGTTTCATTTACGGAGTCACCTAGTGCAG”, the binding signal is 16800 fluorescence intensity (a.u.).

In the case of “CACCGCCATCTTCCTCTTCTTCTTCGTCGTCGTGGTTGGCCGGAGTCACCTAGTGCAG”, the binding signal was 11100 fluorescence intensity (a.u.).

As to “CGCCCACCCACGCATCCATCCATCGATCGCAGCCAAATTCCGGAGTCACCTAGTGCAG”, the binding signal is 9430 fluorescence intensity (a.u.).

As to “TACATCATCTAGTGTTGCAGCAGCAGTGTGTGTAAGAGGACGGAGTCACCTAGTGCAG”, the binding signal is 28500 fluorescence intensity (a.u.).

On to “CTCGAGCGGCGGTGGGGATGGGGATGGGGCGGCGGCGACGCGGAGTCACCTAGTGCAG”, for which the binding signal is 17000 fluorescence intensity (a.u.).

“TTCAAATCTCATCCGAATTTTTTGTTTTTTATTTTTTTTTCGGAGTCACCTAGTGCAG”: the binding signal is 8280 fluorescence intensity (a.u.).

Take “TGTGCAGTTTTGCTGTTTATGACTAGTTTACCTGTTGTCTCGGAGTCACCTAGTGCAG”: the binding signal is 10800 fluorescence intensity (a.u.).

As for “ACCATATGCATCTGAATTTGTTCTGAGTATACTCCATTTCCGGAGTCACCTAGTGCAG”, the binding signal is 10600 fluorescence intensity (a.u.).

On to “CCACAACACCGCAACACACTGTCCTTGCTTCTTCATTGATCGGAGTCACCTAGTGCAG”, for which the binding signal is 8750 fluorescence intensity (a.u.).

Take “TATTTGACGCCGTTGATTTTTTTAAATATGTTTGACCGTTCGGAGTCACCTAGTGCAG”: the binding signal is 11000 fluorescence intensity (a.u.).

Consider “TCTGCTTTTATTCATCGGTTTCATTAATTGTTTCTGTTACCGGAGTCACCTAGTGCAG”, for which the binding signal is 17200 fluorescence intensity (a.u.).

Consider “ATGCGGCGGTGGCGGGAGGGAGGGACAGGGTTGGTGAAGTCGGAGTCACCTAGTGCAG”, for which the binding signal was 17400 fluorescence intensity (a.u.).

With “GTTATAGCGCATCTATCAATCGTACTAAATTTCATTGTCCCGGAGTCACCTAGTGCAG”, the binding signal was 8450 fluorescence intensity (a.u.).

For “CACTAGTTTTAGTTACTAACTTATGGCTCTTGTGCTATCACGGAGTCACCTAGTGCAG”, the binding signal was 8070 fluorescence intensity (a.u.).
